Assay outcomes as filed in PubChem.
IL-1B inflam inh: inflammasome signaling inhibition, IL-1 beta readout; THP-1 LPS/ATP IL-1B secretion, AlphaLISA, 16 h; stronger effect = lower value; activity change, % at 57.5 µM; actives 4.7% (n = 360,000); in the data active = activity change below about -50%; inconclusive = mostly about -30% to -49%; note: % is set by controls: 0 for no effect and ±100 for the full control effect
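THP-1 cells pretreated 1 hr with compounds (up to 57.5 uM final), then stimulated with LPS (250 ng/mL final) plus ATP (1.25 mM final); secreted IL-1B measured by AlphaLISA after 16 hr, decreased signal indicating inhibition.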
ATXN viability: reduces viability in counter-screen for ATXN expression inhibitors; S2 cells (HEK-293 line with an ATXN2-luciferase reporter) viability, CellTiter-Fluor protease fluorescence, 24 h; Potency, µM (series often up to 56.7 µM), most hits filed as cytotoxic; actives 0.49% (n = 400,000); AID 651635; note: potency is the fitted concentration of half-maximal effect; nearly all actives have a fitted effect of over 40% in size
PINK1 modulator: modulators of PINK1 expression. PINK1 immunofluorescence, high-content cytometry, 24 h. actives 0.2% (n = 410,000). Potency, µM (series often up to 76.6 µM), without a hit: at the top dose activation (PINK1 increase), usual class: activators. AID 624263; active = well fitted activation curve with a large enough effect; inconclusive = small, poorly fitted or top-dose-only effect; cell line not stated here; note: potency is the fitted concentration of half-maximal effect; % of control where 0% means no effect; nearly all actives have a fitted effect of over 65% in size
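Decision-based qHTS: stable cells, 24 h exposure to five compound concentrations, CCCP as control. Fixed cells stained for PINK1 plus nuclear, mitochondrial and cell markers, cytometer read.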
MCF10A rerep: DNA re-replication induction in MCF 10a cells; MCF 10A DNA re-replication, Hoechst nuclear intensity, 48 h; Potency, µM (series often up to 46.1 µM), without a hit: at the top dose activity, positive = re-replication, usual class: activators; actives 2.9% (n = 350,000); AID 624296; note: potency is the fitted concentration of half-maximal effect; % of control where 0% means no effect; nearly all actives have a fitted effect of over 50% in size
ATXN2 expr inh: ATXN2 expression inhibition | HEK-293 ATXN2-luciferase reporter, luminescence, 24 h | Potency, µM (doses to about 57 µM), inactives show top-dose activity change, negative = inhibition, most hits filed as inhibitors | actives 0.72% (n = 360,000) | AID 1745845; note: potency is the fitted concentration of half-maximal effect; % is set by controls: 0 for no effect and ±100 for the full control effect; nearly all actives have a fitted effect of over 55% in size
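qHTS (up to 57 uM final) was run with 24 h compound exposure of reporter cells at 37 °C. Each well was multiplexed: SteadyGlo luminescence measured ATXN2-luciferase expression after a fluorogenic Gly-Phe-AFC viability readout (25 uM final).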
SW480 rerep: induces DNA re-replication in SW480 colon adenocarcinoma cells. SW480 DNA re-replication, Hoechst DNA content imaging, 48 h. Potency, µM (highest dose often 46.1 µM), for the others: at the top dose re-replication activation, usual class: activators. actives 1.8% (n = 340,000). AID 624297; note: potency is the fitted concentration of half-maximal effect; % of control where 0% means no effect; nearly all actives have a fitted effect of over 55% in size
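Quantitative HTS format with DMSO vehicle controls; 48 hr drug incubation at 37 C, then 40 min Hoechst staining and scanning imager measurement at 405 nm excitation.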
* = called active by the depositor; i = inactive; ? = inconclusive; / = no result shown; [ ] = dose if it differs, or a comment. This is a sample that favours compounds with a hit; in the whole collection about 7.1% have one here. Unless noted, calls come from the whole dose curve; as a rule, active = well fitted curve in the direction sought with a large enough effect; inconclusive = small, poorly fitted or top-dose-only effect, or another doubt; inactive = no such curve, though single readings can be large; an effect the other way counts as inactive or inconclusive.

SMILES	IL-1B inflam inh	ATXN viability	PINK1 modulator	MCF10A rerep	ATXN2 expr inh	SW480 rerep
C=C1CCc2c([nH]c3ccc(OCC(C)C)cc23)C1=O	-99*	?	-3%	4.6µM*	?	?
COCCCNC(=O)c1cccn2c(=O)c3cc4ccccc4cc3nc12	-86*	?	-5%[38.3 µM]	13µM*	?	?
CC(C)C(c1nnnn1C1CCCCC1)N1CCc2ccccc2C1 (centres undefined)	-79*	i	/	2%	15%	11%
CCCNC(=O)C1CCC(Cn2c(=O)c3sccc3n(CC(=O)NCc3cccc(OC)c3OC)c2=O)CC1 (centres undefined)	/	i	1%	/	15%	/
COc1ccc(C(=O)/C=C/C(=O)N(Cc2ccc3c(c2)OCO3)C(C(=O)NC2CCCCC2)c2ccncc2)c(O)c1 (centres undefined)	?	i	6%	?	-4%	?
CCN1CCN(C(=O)/C(C#N)=C/c2ccc(OC(F)F)cc2)CC1	21	i	2%	1%	/	-3%
O=C(/C=C/c1cccc(F)c1)OCC(=O)N1CCCC1	-12	i	0%	?	4%	8.2µM*
COc1ccc(N(CC(=O)Nc2ccc(OC)c(Cl)c2)S(=O)(=O)c2c(C)noc2C)cc1	1	i	3%	12%	-11%	12%
Cc1ccc(-n2nc3ccc(NC(=S)NC(=O)/C=C/c4ccco4)cc3n2)cc1	26	i	15%	-1%	3%	-7%
Cn1nnc2c(N3CCCCC3)ncnc21	/	i	1%	/	13%	/
C=CCn1c(SCC(=O)Nc2cccc(S(N)(=O)=O)c2)nc2sc(C)c(C)c2c1=O	-61*	i	11%	15%	-5%	-5%
CN(Cc1ccccc1)c1ncnc2c1nnn2C	/	/	3%	/	/	/
CCN(CC)CCCNc1cc(-c2ccccc2)nc(C)n1	/	i	-1%	/	-6%	/
Cc1ccc(NC(=O)CSC2=NCCN2)cc1	-61*	i	5%	21µM*	14%	15%
Cc1ccc(C)c(OCC(O)CN2CCN(CCN3C(=O)c4cccc5cccc(c45)C3=O)CC2)c1 (centres undefined)	-102*	?	8%	?	?	?
COc1ccc2cc3cc(C(=O)NCCc4ccc(OC)c(OC)c4)oc3nc2c1	?	?	3%	?	?	-1%
O=C(c1ccc(C(F)(F)F)cc1)N1CCC(=O)N(C(COCc2ccccc2)Cc2ccccc2)CC1 (centres undefined)	-55*	?	2%	?	?	?
CC(C)(C)NC(=O)CSC(=Nc1ccc(F)cc1)NC#N	-97*	i	1%	?	11%	-2%
CCCCCCSc1ccc(-c2nc3cnccn3c2NCCCC)cc1	0	/	-1%	?	0%	21µM*
Oc1ccc(/C=N/N2CCN(C3c4ccccc4-c4ccccc43)CC2)cc1O	?	?	?	29%	?	-8%
CC(CCN1CCC(CN2C(=O)C(=O)NC[C@@H]2Cc2ccccc2)CC1)c1ccccc1 (some centres undefined)	-5	i	0%	0%	18%	-16%
COc1ccc(CCn2c(=N)c(C(=O)NCCN3CCOCC3)cc3c(=O)n4cccc(C)c4nc32)cc1OC	?	?	0%	?	-2%	16µM*
Cc1ccccc1NC(=O)CSc1nccn1C	/	i	-2%	/	8%	/
CCCS(=O)(=O)c1nc(C)cc(C)c1S(C)(=O)=O	31	i	-1%	-3%	3%	2%
COc1ccc(NC(=O)Cn2c(=O)oc3cc(S(=O)(=O)NCc4ccccc4)ccc32)c(OC)c1	/	/	-1%	/	/	/
SMILES	IL-1B inflam inh	ATXN viability	PINK1 modulator	MCF10A rerep	ATXN2 expr inh	SW480 rerep
O=C(Cc1ccccc1F)Nc1ccc(S(=O)(=O)N2CCCC2)cc1	-51*	i	-2%	7%	4%	?
CC(C)(C)c1ccc(-n2nc(C#N)c(Cl)cc2=O)cc1	-97*	/	-4%	2.9µM*	?	4.1µM*
O=C(N/N=C/c1ccccc1Cl)c1ccncc1	-10	i	4%	?	/	4%
COc1cc(=O)n2c(c1C(=O)NCc1ccc3c(c1)OCO3)CCN(C(=O)c1cccc(F)c1)CC2	/	i	-1%	/	/	/
CCC(C(=O)N1CCN(c2ccccc2)CC1)n1c(C)c2cnn(-c3ccccc3)c(=O)c2c1C (centres undefined)	/	i	1%	/	-10%	/
CCC(C)NC(=O)c1sc2nc(C)c(C(=O)Nc3ccc(Cl)cc3)c(-c3ccc(Br)cc3)c2c1N (centres undefined)	/	i	5%	/	2%	/
